Assay results taken from PubChem BioAssay (Tox21).
Values without a mark were called inactive. Inconclusive results are not listed. Where a call stands in place of a potency, no number is given. The source made the active and inactive calls. The call rests on the fitted dose curve; in most records, active means well fitted curve in the direction sought with a large enough effect in the repeat runs; inconclusive means weak or mixed curves; inactive means no such curve, though single readings can be large; an effect the other way counts as inactive or inconclusive.

Columns and labels:
[1] = qHTS RealTime-Glo MT Cell Viability Assay in HepG2 cells - 40 hour (AID 1224870); further: nearly all actives have a fitted effect of over 50% in size
In short: (§1)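 Real-time viability: cells seeded at 600 per well together with NanoLuc and cell-permeant prosubstrate, compounds added after 5 h incubation. Luminescence tracked at 0, 8, 16, 24, 32 and 40 h of exposure.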

[2] = qHTS RealTime-Glo MT Cell Viability Assay in HepG2 cells - 8 hour (AID 1224873); further: nearly all actives have a fitted effect of over 55% in size; further: potency means the concentration at half of the fitted maximal effect
In short: as §1

[3] = qHTS RealTime-Glo MT Cell Viability Assay in HepG2 cells - 32 hour (AID 1224877); further: nearly all actives have a fitted effect of over 55% in size; further: potency means the concentration at half of the fitted maximal effect
In short: (§2)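 Compound treatment began 5 h after plating HepG2 cells (600/well) with NanoLuc luciferase and prosubstrate. Plates stayed at 37 C for 40 h; luminescence was captured at six time points, 0 h through 40 h.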

[4] = A CellTox Green Cytotoxicity Assay to monitor cytotoxicity in HepG2 cells - 24 hour (AID 1224878); further: nearly all actives have a fitted effect of over 45% in size; further: potency means the concentration at half of the fitted maximal effect
In short: (§3)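 First, HepG2 cells (600/well) mixed with reagent were plated; second, after 5 h at 37 C they received compounds via pintool; third, fluorescence was measured at 0 h through 40 h at 8 h intervals.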

[5] = A CellTox Green Cytotoxicity Assay to monitor cytotoxicity in HepG2 cells - 40 hour (AID 1224879); further: nearly all actives have a fitted effect of over 40% in size; further: potency means the concentration at half of the fitted maximal effect
In short: as §3

[6] = qHTS RealTime-Glo MT Cell Viability Assay in HEK293 cells - 0 hour (AID 1224880); further: nearly all actives have a fitted effect of over 45% in size; further: potency means the concentration at half of the fitted maximal effect
In short: (§4)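 600 HEK293 cells per well, dispensed already mixed with RealTime-Glo MT reagents. Compound dosing came 5 h later. The same wells were read for luminescence at 0, 8, 16, 24, 32 and 40 h of exposure at 37 C.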

[7] = A CellTox Green Cytotoxicity Assay to monitor cytotoxicity in HepG2 cells - 32 hour (AID 1224883); further: nearly all actives have a fitted effect of over 50% in size; further: potency means the concentration at half of the fitted maximal effect
In short: as §3

[8] = qHTS RealTime-Glo MT Cell Viability Assay in HepG2 cells - 16 hour (AID 1224885); further: nearly all actives have a fitted effect of over 50% in size; further: potency means the concentration at half of the fitted maximal effect
In short: as §2

[9] = qHTS RealTime-Glo MT Cell Viability Assay in HepG2 cells - 0 hour (AID 1224889); further: nearly all actives have a fitted effect of over 50% in size; further: potency means the concentration at half of the fitted maximal effect
In short: as §2

[10] = A CellTox Green Cytotoxicity Assay to monitor cytotoxicity in HepG2 cells - 16 hour (AID 1224876); further: nearly all actives have a fitted effect of over 45% in size; further: potency means the concentration at half of the fitted maximal effect
In short: as §3

[11] = A CellTox Green Cytotoxicity Assay to monitor cytotoxicity in HepG2 cells - 0 hour (AID 1224882); further: nearly all actives have a fitted effect of over 35% in size
In short: as §3

[12] = A CellTox Green Cytotoxicity Assay to monitor cytotoxicity in HEK293 cells - 8 hour (AID 1224884); further: nearly all actives have a fitted effect of over 35% in size; further: potency means the concentration at half of the fitted maximal effect
In short: (§5)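 Dead-cell fluorescence measured kinetically: asymmetric cyanine dye, HEK293, 600 cells/well, 5 h settle, 23 nL cpd/DMSO, 37 C, reads 0–40 h every 8 h.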

[13] = qHTS RealTime-Glo MT Cell Viability Assay in HEK293 cells - 24 hour (AID 1224886); further: nearly all actives have a fitted effect of over 50% in size; further: potency means the concentration at half of the fitted maximal effect
In short: (§6)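 Quantitative high-throughput screen of the Tox21 10K library in HEK293: cells and RealTime-Glo reagents plated together, compound added at 5 h, luminescence monitored through 40 h at 37 C.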

[14] = A CellTox Green Cytotoxicity Assay to monitor cytotoxicity in HEK293 cells - 16 hour (AID 1224888); further: nearly all actives have a fitted effect of over 35% in size; further: potency means the concentration at half of the fitted maximal effect
In short: as §5

[15] = A CellTox Green Cytotoxicity Assay to monitor cytotoxicity in HEK293 cells - 40 hour (AID 1224871); further: nearly all actives have a fitted effect of over 45% in size
In short: as §5

[16] = qHTS RealTime-Glo MT Cell Viability Assay in HEK293 cells - 16 hour (AID 1224872); further: nearly all actives have a fitted effect of over 50% in size; further: potency means the concentration at half of the fitted maximal effect
In short: as §6

[17] = qHTS RealTime-Glo MT Cell Viability Assay in HEK293 cells - 40 hour (AID 1224874); settings: RealTime-Glo luminescence; max response: hits give low values; further: nearly all actives have a fitted effect of over 50% in size; further: potency means the concentration at half of the fitted maximal effect
In short: as §4

[18] = A CellTox Green Cytotoxicity Assay to monitor cytotoxicity in HEK293 cells - 24 hour (AID 1224875); further: nearly all actives have a fitted effect of over 45% in size; further: potency means the concentration at half of the fitted maximal effect
In short: as §5

[19] = qHTS RealTime-Glo MT Cell Viability Assay in HEK293 cells - 8 hour (AID 1224887); further: nearly all actives have a fitted effect of over 50% in size; further: potency means the concentration at half of the fitted maximal effect
In short: as §4

[20] = A CellTox Green Cytotoxicity Assay to monitor cytotoxicity in HEK293 cells - 32 hour (AID 1224881); further: nearly all actives have a fitted effect of over 40% in size; further: potency means the concentration at half of the fitted maximal effect
In short: as §5

With `Cc1cc(O)ccc1O` the Potency [1] was “inactive”, the Potency [2] was “inactive” and the Potency [3] was “inactive”. For the same molecule, the Potency [4] was “inactive”, the Potency [5] was “inactive” and the Potency [6] was “inactive”. For the same molecule, the Potency [7] was “inactive”, the Potency [8] was “inactive” and the Potency [9] was “inactive”.
With `CC(C)(C)CC(=O)OCC(=O)[C@@]1(O)CC[C@H]2[C@@H]3CCC4=CC(=O)C=C[C@]4(C)[C@H]3[C@@H](O)C[C@@]21C` the Potency [1] was “inactive”, the Potency [2] was “inactive” and the Potency [10] was “inactive”. The Potency [3] was “inactive”, the Potency [4] was “inactive” and the Potency [5] was “inactive”. For the same molecule, the Potency [6] was 7.56 µM (active), the Potency [11] was “inactive” and the Potency [7] was “inactive”. The Potency [12] was “inactive”, the Potency [8] was “inactive” and the Potency [13] was 21.3 µM (active). For the same molecule, the Potency [14] was “inactive” and the Potency [9] was 1.34 µM (active).
For `CCCCCCCCN`, the Potency [15] was “inactive”, the Potency [16] was “inactive” and the Potency [2] was “inactive”. For the same molecule, the max response [17] was -0.288%, the Potency [18] was “inactive” and the Potency [10] was “inactive”. The Potency [3] was “inactive”, the Potency [5] was “inactive” and the Potency [6] was “inactive”. The Potency [11] was “inactive”, the Potency [7] was “inactive” and the Potency [12] was “inactive”. For the same molecule, the Potency [8] was “inactive”, the Potency [19] was “inactive” and the Potency [14] was “inactive”. For the same molecule, the Potency [9] was “inactive”.
With `C[C@@H](O)[C@H]1C(=O)N2C(C(=O)O)=C([C@H]3CCCO3)S[C@H]12` the Potency [1] was “inactive”, the Potency [16] was “inactive” and the Potency [2] was “inactive”. The Potency [18] was “inactive”, the Potency [10] was “inactive” and the Potency [4] was “inactive”. For the same molecule, the Potency [5] was “inactive”, the Potency [6] was “inactive” and the Potency [20] was “inactive”. For the same molecule, the Potency [11] was “inactive”, the Potency [7] was “inactive” and the Potency [12] was “inactive”. The Potency [8] was “inactive”, the Potency [13] was “inactive” and the Potency [19] was “inactive”. For the same molecule, the Potency [14] was “inactive” and the Potency [9] was “inactive”.
In the case of `O=C1C(=O)c2ccccc2C(O)=C1C1CCC(c2ccc(Cl)cc2)CC1` (configuration not stated), the Potency [1] is reported as “inactive”, the Potency [16] is reported as “inactive” and the Potency [2] is reported as “inactive”. For the same molecule, the Potency [18] was “inactive”, the Potency [10] was “inactive” and the Potency [3] was “inactive”. For the same molecule, the Potency [4] was “inactive”, the Potency [6] was 7.56 µM (active) and the Potency [20] was “inactive”. For the same molecule, the Potency [7] was “inactive”, the Potency [8] was “inactive” and the Potency [19] was “inactive”. For the same molecule, the Potency [14] was “inactive”.
For `COC(=O)[C@H]1[C@H]2C[C@@H]3c4[nH]c5cc(OC)ccc5c4CCN3C[C@H]2C[C@@H](OC(=O)/C=C/c2ccc(O)c(OC)c2)[C@@H]1OC`, the Potency [1] was “inactive”, the Potency [18] was 16.9 µM (active) and the Potency [10] was 23.9 µM (active). The Potency [3] was “inactive”, the Potency [4] was 26.8 µM (active) and the Potency [5] was 23.9 µM (active). The Potency [6] was “inactive”, the Potency [20] was 19 µM (active) and the Potency [7] was 23.9 µM (active). The Potency [12] was 19 µM (active), the Potency [8] was “inactive” and the Potency [14] was 16.9 µM (active). For the same molecule, the Potency [9] was “inactive”.
With `Oc1cc2c(cc1O)[C@H]1c3ccc(O)c(O)c3OC[C@@]1(O)C2` the Potency [2] was 39.4 µM (active), the Potency [18] was 49.6 µM (active) and the Potency [10] was “inactive”. The Potency [3] was 55.6 µM (active), the Potency [4] was “inactive” and the Potency [6] was “inactive”. The Potency [11] was “inactive”, the Potency [8] was 44.2 µM (active) and the Potency [13] was “inactive”. For the same molecule, the Potency [19] was 22.2 µM (active), the Potency [14] was 49.6 µM (active) and the Potency [9] was “inactive”.
With `Cc1cc2c(OCC(CNC(C)(C)C)OC(=O)c3ccccc3)cccc2[nH]1` (configuration not stated) the Potency [16] was “inactive”, the Potency [2] was “inactive” and the max response [17] was -21.5%. For the same molecule, the Potency [18] was “inactive”, the Potency [10] was “inactive” and the Potency [3] was “inactive”. The Potency [6] was “inactive”, the Potency [11] was “inactive” and the Potency [19] was “inactive”. The Potency [9] was “inactive”.
In the case of `CCOC(=O)c1ccccc1C(=C1C=C(Br)C(=O)C(Br)=C1)c1cc(Br)c(O)c(Br)c1`, the Potency [15] is reported as “inactive”, the Potency [2] is reported as “inactive” and the Potency [18] is reported as “inactive”. For the same molecule, the Potency [10] was “inactive”, the Potency [3] was “inactive” and the Potency [5] was “inactive”. The Potency [20] was “inactive”, the Potency [11] was “inactive” and the Potency [7] was “inactive”. For the same molecule, the Potency [12] was “inactive”, the Potency [8] was “inactive” and the Potency [19] was “inactive”.
In the case of `Cc1ccco1`, the Potency [15] is reported as “inactive”, the Potency [16] is reported as “inactive” and the Potency [2] is reported as “inactive”. The max response [17] was 15.4%, the Potency [18] was “inactive” and the Potency [4] was “inactive”. For the same molecule, the Potency [5] was “inactive”, the Potency [6] was “inactive” and the Potency [20] was “inactive”. The Potency [11] was “inactive”, the Potency [7] was “inactive” and the Potency [8] was “inactive”. The Potency [19] was “inactive”, the Potency [14] was “inactive” and the Potency [9] was “inactive”.
For `CC(=O)N/N=C/c1ccc([N+](=O)[O-])o1`, the Potency [15] was “inactive”, the Potency [2] was “inactive” and the max response [17] was 8%. For the same molecule, the Potency [18] was “inactive”, the Potency [3] was “inactive” and the Potency [4] was “inactive”. For the same molecule, the Potency [6] was “inactive”, the Potency [20] was “inactive” and the Potency [7] was “inactive”. The Potency [19] was “inactive” and the Potency [9] was “inactive”.
With `CN1C[C@H](C(=O)N[C@]2(C)O[C@@]3(O)[C@@H]4CCCN4C(=O)[C@H](Cc4ccccc4)N3C2=O)C[C@@H]2c3cccc4[nH]cc(c34)C[C@H]21` the Potency [16] was 23.9 µM (active), the Potency [17] was 12 µM (active) and the Potency [6] was “inactive”. For the same molecule, the Potency [11] was “inactive”, the Potency [12] was “inactive” and the Potency [13] was 21.3 µM (active). The Potency [19] was 23.9 µM (active), the Potency [14] was “inactive” and the Potency [9] was “inactive”.
In the case of `COc1ccccc1N1CCN(CCCCNC(=O)c2ccc(-c3ccc(C(C)=O)cc3)cc2)CC1`, the Potency [16] is reported as 1.9 µM (active), the Potency [2] is reported as “inactive” and the Potency [17] is reported as 1.9 µM (active). For the same molecule, the Potency [18] was “inactive”, the Potency [10] was “inactive” and the Potency [3] was “inactive”. The Potency [5] was 26.8 µM (active), the Potency [6] was “inactive” and the Potency [12] was “inactive”. For the same molecule, the Potency [14] was “inactive” and the Potency [9] was “inactive”.
In the case of `COc1cc(N)c(Cl)cc1C(=O)NC1CCN(CCCOc2ccc(F)cc2)CC1OC` (configuration not stated), the Potency [15] is reported as “inactive”, the Potency [16] is reported as 2.39 µM (active) and the Potency [2] is reported as “inactive”. The Potency [17] was 3.01 µM (active), the Potency [18] was “inactive” and the Potency [3] was “inactive”. The Potency [4] was “inactive”, the Potency [6] was “inactive” and the Potency [20] was “inactive”. For the same molecule, the Potency [11] was “inactive”, the Potency [12] was “inactive” and the Potency [8] was “inactive”. For the same molecule, the Potency [19] was 3.01 µM (active), the Potency [14] was “inactive” and the Potency [9] was “inactive”.
For `CCCCCC#CC(=O)OC`, the Potency [15] was “inactive”, the Potency [16] was “inactive” and the Potency [18] was “inactive”. The Potency [3] was “inactive”, the Potency [4] was “inactive” and the Potency [5] was “inactive”. The Potency [6] was “inactive”, the Potency [20] was “inactive” and the Potency [11] was “inactive”. For the same molecule, the Potency [7] was “inactive”, the Potency [8] was “inactive” and the Potency [19] was “inactive”. The Potency [14] was “inactive” and the Potency [9] was “inactive”.
In the case of `C=C(C)[C@@H]1CCC2=CCC[C@@H](C)[C@]2(C)C1`, the Potency [15] is reported as “inactive”, the Potency [16] is reported as “inactive” and the Potency [2] is reported as “inactive”. For the same molecule, the max response [17] was 0.724%, the Potency [18] was “inactive” and the Potency [3] was “inactive”. For the same molecule, the Potency [20] was “inactive”, the Potency [8] was “inactive” and the Potency [13] was “inactive”. The Potency [19] was “inactive” and the Potency [14] was “inactive”.
